Tgondii IFNg – T. gondii growth inhibition with IFN-gamma, primary screen, cell-based; 3.8% of 69,000 active; activity change, negative = inhibition, % (no concentration beside the values); Toxoplasma gondii growth in IFN-gamma-treated host cells; stronger effect = lower value; AID 1259416, 2018; in the data active means activity change below about -70%, passing the limit was not always enough;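 further: host cells are HeLa cells infected with Toxoplasma gondii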
Of the large screens only hits and unclear results are named; the others gave an inactive call; ! = a repeat was not active. Shown is part of a subset that was picked to be rich in hits.

O=C(Nc1cc(-c2ccccn2)no1)c1cccc2[nH]ccc12	none
COc1ccc(Nc2ccn(-c3ccccc3)n2)cc1	none
CCN(CC)CCn1c(=O)c(Cc2ccc(OC)cc2)nc2ccccc21	none
CC(C)(C)c1cc(C2=NNC(O)(C(F)(F)F)C2)c2c(c1)C(C)(C)CC2 (stereo unspecified)	Tgondii IFNg -100
CCCN1C(=O)CCc2cc(NC(=O)Cc3ccc(Cl)cc3)ccc21	none
OC1(C(F)(F)F)CC(c2ccc3c(c2)Nc2ccccc2S3)=NN1 (stereo unspecified)	none
CC(C)NC(=O)N1CC[C@@H]2[C@H]1c1cc(-c3ccc(F)cc3)ccc1N(C)[C@@H]2CO	none
COc1ccc(NC(=O)N(C)C[C@H]2OCc3ccccc3-c3ccccc3C(=O)N([C@@H](C)CO)C[C@H]2C)c(OC)c1	none
O=C(C[C@H]1CC[C@H]2[C@@H](COC[C@@H](O)CN2CC2CCOCC2)O1)NCC1CCCCC1	none
CC(C)(O)CC[C@@H](O)[C@](C)(O)C1CC[C@@]2(O)C3=CC(=O)C4C[C@@H](O)[C@@H](O)C[C@]4(C)C3CC[C@]12C (stereo partly specified)	none
O=C(Nc1ccc(Cl)cc1)Nc1ccccc1Sc1c(Cl)cncc1Cl	Tgondii IFNg -97
CCOC(=O)c1nc(NCCc2ccc(C)cc2)c2ccccc2n1	Tgondii IFNg -73
Cn1cc(-c2cc(C(=O)Nc3nc4c(s3)CC(C(C)(C)C)CC4)no2)cn1 (stereo unspecified)	none
CCOc1ccc(Nc2nc(-c3nnc(-c4cccc(C)c4)o3)nc3ccccc23)cc1	none
O=C(NCc1cc(F)cc(F)c1)[C@H]1[C@H](CO)[C@H]2Cn3c(cccc3=O)[C@@H]1N2C(=O)c1cnccn1	none
COc1cc(C)c(-c2cccc(-n3cnnc3)c2)c(C)c1	none
CN1c2ccc(C3=CCCCC3)cc2[C@@H]2[C@@H](CCN2C(=O)C2CCOCC2)[C@H]1CO	none
c1csc(-c2cnc(N3CCCC3)nc2-c2nccs2)c1	none
CCn1c(C2CCN(c3nccc(N4CCC(O)C4)n3)CC2)nn(C)c1=O (stereo unspecified)	none
Cc1[nH]c2c(C)ccc(C)c2c1CC(=O)NCCS(=O)(=O)N1CCCC1	none
Cc1ccc2[nH]cc(CCNC(=O)CC3CCN(C(=O)c4[nH]c(C)cc4C)CC3)c2c1	none
Cc1csc2c(N3CCc4nnc(C5CCCO5)n4CC3)ncnc12 (stereo unspecified)	none
Cc1ccc(-c2nc(C(=O)Nc3ccc4c(c3)OCCO4)c3n2CCCCC3)cc1	Tgondii IFNg -94
COc1ccc(-c2nsc3c2NC(=O)CC3c2cccnc2)cc1 (stereo unspecified)	none
CC(=O)N1CCOCC2(C1)CN(S(C)(=O)=O)CCO2 (stereo unspecified)	none
CCCC(=O)Nc1ccc2c(c1)CCC(=O)N2CCC	none
COc1cccc(NC(=O)N2CCc3nc(-c4ccc(C)cc4)sc3C2)c1	Tgondii IFNg -121
O=S(=O)(c1ccc(Br)cc1)N1CCC2(CC1)Nc1ccccc1-n1cccc12	none
Cc1ccccc1NC(=O)c1nc(Nc2ccccc2)c2ccccc2n1	none
O=C(C1c2ccccc2-c2ccccc21)N1CCC(c2ccncc2)CC1	none
Cc1cccc(COc2cccnc2N)c1	none
Cc1cc(C)cc(-c2ccc(C(N)=O)s2)c1	none
C1=C/COCc2cc(ccc2OCCN2CCCC2)Nc2nccc(n2)-c2cccc(c2)COC/1	Tgondii IFNg -85
Cc1cccc(-n2c(SCC(N)=O)nnc2-c2cccs2)c1C	none
CC(C)NC(=O)N1CC[C@@H]2[C@@H](CO)N(C)c3ccc(-c4ccc(F)cc4)cc3[C@@H]21	Tgondii IFNg -79
Nc1nc(Nc2ccc(S(N)(=O)=O)cc2)nn1C(=O)c1c(F)cccc1F	Tgondii IFNg -72
CC(NC(=O)c1ccc(=O)n(C)c1)c1ccccc1-n1cccn1 (stereo unspecified)	none
Cc1ccccc1NC(=O)Cn1c(=O)ccc2cc(S(=O)(=O)N3CCC(C)CC3)ccc21	none
CN(CCNC(=O)Cn1c(=O)oc2ccc(Cl)cc21)c1ccccc1	none
C=CCn1c(=S)sc2c(N3CCN(c4ccccc4)CC3)ncnc21	none
Cc1cc2oc(=O)cc(C)c2cc1NC(=O)c1cnc(CN2CCCC2)s1	none
O=C(NCc1csc(N2CCOCC2)n1)c1cccc2ccnn12	none
Cc1ccccc1C1CCCN1C(=O)Cn1nc(C(F)(F)F)cc1C (stereo unspecified)	none
CCCCOc1ccc(-c2nnc(-c3cccs3)n2-c2ccccc2)cc1	Tgondii IFNg -80
CCN1CCC2(CC1)OC(=O)C(C)=C2C(=O)Nc1ccc(F)cc1C	none
O=C(Cn1c(=O)cc(C(=O)N2CCCCC2)c2ccccc21)Nc1ccc([N+](=O)[O-])cc1	none
Clc1ccc(SCc2csc(-c3ccc(Cl)cc3)n2)cc1	none
COC(=O)Nc1nc2ccc(C(=O)c3ccc(F)cc3)cc2[nH]1	none
CCOC(=O)c1nn(CCc2ccc(OC)cc2)c2c1CN(C(=O)c1cn3cc(C)ccc3n1)CC2	none
COc1ccc(C(=O)NCCc2sc(-c3ccc(Cl)cc3)nc2C)cc1	Tgondii IFNg -76.3
Cn1ccc2c(-c3cccc(N4CCNCC4)n3)ccnc21	none
CCOc1ccc(-c2nc(Cn3nnc(C(=O)Nc4cc(C)cc(C)c4)c3C)c(C)o2)cc1	none
CNC(=O)CC1CC2(CCN(C(=O)N3CCOCC3)CC2)c2ccccc21 (stereo unspecified)	none
Cc1cccc(C(=O)N2CCC(c3nc(C4CCCC4)no3)C2)c1 (stereo unspecified)	none
COc1ccc2c(Oc3ccc(NC(=O)c4c(C)n(CC(C)(C)O)n(-c5ccccc5)c4=O)nc3)ccnc2c1	Tgondii IFNg -73
CCOc1ccc(NC(=O)Cn2ncc3c(N4CCC(C)CC4)ncnc32)cc1	none
Cc1cc(C(=O)Nc2ccc3c(c2)CCC(=O)N3)no1	none
O=C(NC(=S)Nc1cccnc1)c1ccccc1	none
O=C1CC(Sc2ccc(Cl)cc2)C(=O)N1c1cc(F)c(Br)cc1F (stereo unspecified)	Tgondii IFNg -85
CC(=O)Nc1ccc(C(=O)N2CCN(C(=O)c3ccco3)CC2)cc1	none
Cc1cc(N2CCCN(Cc3cc(-c4ccccc4)no3)CC2)ccn1	none
Cc1cc(C)n(CC(C)NC(=O)c2cc(CN3CCC(O)CC3)on2)n1 (stereo unspecified)	none
Cc1ccc2[nH]c(=O)c(-c3nc(-c4cccc(Cl)c4)no3)c(O)c2c1	none
COC(=O)c1c(NCc2cccnc2)c2cccc(Cl)c2[nH]c1=O	none
COc1cc(-c2nc(Cn3ccn4nc(-c5ccc(F)cc5)cc4c3=O)c(C)o2)cc(OC)c1OC	none
Cc1ccc(C(=O)Nc2ccc(CN3CCN(C)CC3)c(C(F)(F)F)c2)cc1C#Cc1cnc2[nH]ncc2c1	Tgondii IFNg -79.6
Cc1cccc(-c2cnc(C)nc2C2CCCN(C(=O)/C=C/c3cc(F)ccc3F)C2)c1 (stereo unspecified)	Tgondii IFNg -73
Nc1cccc(-c2cccc3ccnn23)n1	none
CCOC(=O)c1cc(C(=O)OC)c(C)nc1N1CCCN(Cc2ccc(F)cc2)CC1	Tgondii IFNg -77
COc1ccc2c(c1)c(C1=C(c3c[nH]c4ccccc34)C(=O)NC1=O)cn2CCCN(C)C	none
O=C(C1=CCCC1)N1CCC(C2(c3cccnc3)NC(=O)N(CCc3cccs3)C2=O)CC1 (stereo unspecified)	none
CC(C)CN1C(=O)CCc2cc(NS(=O)(=O)c3ccc(F)c(F)c3)ccc21	none
COc1ccccc1-n1cc(-c2ccnc(NCCc3cnccn3)n2)cn1	none
CC1=NOC(C(=O)N2CCC(c3cc(Cc4ccccc4)[nH]n3)CC2)C1 (stereo unspecified)	none
CCN(CC)CC1CCN(c2ncc3ncnc(Nc4ccc(F)c(Cl)c4)c3n2)CC1	none
COC(=O)c1sccc1S(=O)(=O)N1CCN(c2ncnc3c(C)csc23)CC1	Tgondii IFNg -85
O=C(O)c1ccc2c(c1)nc(Nc1cccc(Cl)c1)c1ccncc12	Tgondii IFNg -72.6
c1csc(CN2Cc3ccnn3CC(COCC3CC3)C2)c1 (stereo unspecified)	none
CCC(CC)n1nc(C)cc1NC(=O)Cc1nc(C)sc1C	none
Cc1nc(-c2cccc(F)c2)sc1CCNC(=O)c1ccco1	none
Nc1c2c(nc3ccccc13)CCCC2	none

High-throughput results deposited in PubChem BioAssay by Broad Institute.
